# According to PubChem BioAssay (EPA / NIEHS):
# “And” between values parts separate entries of the source, which are not always exact repeats. Identical values can stand only once. Results filed as inconclusive are left out. A structure can be active in one record and inactive in another. The source made the active and inactive calls. How the source made its calls, unless noted: active means hit-call score of the fitted dose curve at least 0.9, where 1 is the maximum; inactive means score below 0.9.
# Legend:
# [1] = read-out: solute carrier (SLCO1B1), SLCO1B1 (gene 10599); assay: LTEA_HepaRG_SLCO1B1: Life Technologies and Expression Analysis (LTEA) Assay for solute carrier (SLCO1B1) using HepaRG (AID 2283530); conditions: mRNA level, 48 h; actives raise or lower the signal
# Outline: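 Differentiated human HepaRG cells, plated 48 h, switched to serum-free induction medium and exposed in duplicate for 48 h to 8 half-log concentrations (top 100 uM) in 0.5% DMSO. SLCO1B1 mRNA by TaqMan qRT-PCR, normalized to ACTB/GAPDH/POLR2A.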
# [2] = read-out: sulfotransferase 2A1 (SULT2A1), SULT2A1 (gene 6822); assay: LTEA_HepaRG_SULT2A1: Life Technologies and Expression Analysis (LTEA) Assay for sulfotransferase 2A1 (SULT2A1) using HepaRG (AID 2283531); conditions: mRNA level, 48 h; actives raise or lower the signal
# Outline: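 Differentiated human HepaRG cells in serum-free induction medium were exposed for 48 h to eight half-log concentrations (top 100 uM, 0.5% DMSO). SULT2A1 mRNA was measured by qRT-PCR, normalized to ACTB, GAPDH and POLR2A, and fitted bidirectionally against DMSO.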
# [3] = read-out: Transforming Growth Factor (TGFA), TGFA (gene 7039); assay: LTEA_HepaRG_TGFA: Life Technologies and Expression Analysis (LTEA) Assay for Transforming Growth Factor (TGFA) using HepaRG (AID 2283532); conditions: mRNA level, 48 h; actives raise or lower the signal
# Outline: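 Differentiated HepaRG cells exposed 48 hours in serum-free induction medium, 0.5% DMSO vehicle, 8-point half-log series from 100 uM, in duplicate. TGFA mRNA by TaqMan qRT-PCR, normalised to ACTB, GAPDH, POLR2A; bidirectional fit versus DMSO.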
# [4] = read-out: Transforming Growth Factor (TGFB1), TGFB1 (gene 7040); assay: LTEA_HepaRG_TGFB1: Life Technologies and Expression Analysis (LTEA) Assay for Transforming Growth Factor (TGFB1) Transporter using HepaRG (AID 2283533); conditions: mRNA level, 48 h; actives raise or lower the signal
# Outline: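 Differentiated human HepaRG cells in serum-free induction medium were exposed in duplicate for 48 h to eight concentrations (top 100 uM, half-log steps, 0.5% DMSO). TGFB1 mRNA was quantified by qRT-PCR, normalized to ACTB, GAPDH, POLR2A, and fitted bidirectionally against DMSO.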
# TIMP1, TIMP1 (gene 7076) = assay: LTEA_HepaRG_TIMP1: Life Technologies and Expression Analysis (LTEA) Assay for TIMP1 using HepaRG (AID 2283534); conditions: mRNA level, 48 h; actives raise or lower the signal;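 further: TaqMan qRT-PCR signal normalized to ACTB GAPDH and POLR2A housekeeping genes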
# Outline: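 Differentiated human HepaRG cells in serum-free induction medium were exposed 48 h to chemicals (8 half-log concentrations, top 100 uM, 0.5% DMSO). TIMP1 mRNA was quantified by TaqMan qRT-PCR, normalized to ACTB/GAPDH/POLR2A; bidirectional fit versus DMSO.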
# [5] = read-out: Tumor necrosis factor receptor 1 (TNFRSF1A), TNFRSF1A (gene 7132); assay: LTEA_HepaRG_TNFRSF1A: Life Technologies and Expression Analysis (LTEA) Assay for Tumor necrosis factor receptor 1 (TNFRSF1A) using HepaRG (AID 2283535); conditions: mRNA level, 48 h; actives raise or lower the signal
# Outline: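 Differentiated human HepaRG cells were exposed in duplicate for 48 h in serum-free induction medium to eight concentrations (top 100 uM, half-log steps, 0.5% DMSO). TNFRSF1A mRNA was quantified by qRT-PCR, normalized to ACTB, GAPDH and POLR2A, then fitted bidirectionally against DMSO.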
# [6] = read-out: Thyroid Hormone Responsive (THRSP), THRSP (gene 7069); assay: LTEA_HepaRG_THRSP: Life Technologies and Expression Analysis (LTEA) Assay for Thyroid Hormone Responsive (THRSP) using HepaRG (AID 2283536); conditions: mRNA level, 48 h; actives raise or lower the signal
# Outline: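 Differentiated HepaRG cells treated 48 h in serum-free induction medium with 8 half-log concentrations up to 100 uM (0.5% DMSO), duplicates. THRSP mRNA by TaqMan qRT-PCR normalised to ACTB, GAPDH, POLR2A; bidirectional fit versus DMSO.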
# [7] = read-out: Cellular tumor antigen p53 (Homo sapiens) (UniProt P04637); assay: LTEA_HepaRG_TP53: Life Technologies and Expression Analysis (LTEA) Assay for Tumor Protein P53 (TP53) using HepaRG (AID 2283537); conditions: mRNA level, 48 h; actives raise or lower the signal
# Outline: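 Read-out is TP53 transcript level by microfluidic qRT-PCR, normalised to three housekeeping genes and fitted bidirectionally against DMSO. Human HepaRG cells received compounds for 48 h, highest concentration 100 uM.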
# [8] = read-out: UDP glucuronosyltransferase (UGT1A1), UGT1A1 (gene 54658); assay: LTEA_HepaRG_UGT1A1: Life Technologies and Expression Analysis (LTEA) Assay for UDP glucuronosyltransferase (UGT1A1) using HepaRG (AID 2283538); conditions: mRNA level, 48 h; actives raise or lower the signal
# Outline: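 HepaRG cells, 0.5% DMSO vehicle, 48 h exposure in serum-free induction medium to 8-point half-log series topping at 100 uM, in duplicate. UGT1A1 mRNA by Fluidigm qRT-PCR, normalized to ACTB/GAPDH/POLR2A; bidirectional fit versus DMSO.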
# [9] = read-out: X-box binding protein 1 (XBP1), XBP1 (gene 7494); assay: LTEA_HepaRG_XBP1: Life Technologies and Expression Analysis (LTEA) Assay for X-box binding protein 1 (XBP1) using HepaRG (AID 2283540); conditions: mRNA level, 48 h; actives raise or lower the signal
# Outline: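 Differentiated human HepaRG cells in serum-free induction medium were exposed in duplicate for 48 h to eight half-log concentrations up to 100 uM in 0.5% DMSO. XBP1 mRNA was quantified by qRT-PCR, normalised to ACTB, GAPDH and POLR2A, with bidirectional fitting against DMSO.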
# [10] = LTEA_HepaRG_LDH_cytotoxicity: Cytotoxicity Assessment in the Life Technologies and Expression Analysis (LTEA) Assay (AID 2283563; active means hit-call score of the fitted dose curve at least 0.9, where 1 is the maximum;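 on AC50: LDH activity released into spent culture medium as a marker of cell death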)
# Outline: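 Differentiated human HepaRG cells, plated 48 h beforehand, were switched to serum-free induction medium and exposed for 48 h to eight half-log concentrations (top 100 uM) in 0.5% DMSO. LDH was measured in spent medium; activity was fitted relative to DMSO vehicle.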
# [11] = ATG_XTT_Cytotoxicity: Cytotoxicity Assessment in the Attagene TRANS-FACTORIAL HepG2 Assay (AID 2283584; active means hit-call score of the fitted dose curve at least 0.9, where 1 is the maximum;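 on AC50: cells exposed to compound for 24 h before reading; active means loss of viability signal versus DMSO baseline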)
# Outline: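 HepG2 human liver cells, transiently transfected with multiple GAL4-UAS reporter units, were dosed and read at 24 h by XTT as cell number. Loss of signal was fitted relative to DMSO negative control baseline.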
# [12] = molecular target: Cellular tumor antigen p53 (Homo sapiens) (UniProt P04637); assay: TOX21_p53_BLA_p2_ratio: Tox21 HCT-116 p53 Agonism Beta-lactamase Assay, Ratio, Phase 2 (AID 2283592; active means hit-call score of the fitted dose curve at least 0.9, where 1 is the maximum)
# Chain of Cellular tumor antigen p53 (Homo sapiens) (P04637 whole entry, looked up): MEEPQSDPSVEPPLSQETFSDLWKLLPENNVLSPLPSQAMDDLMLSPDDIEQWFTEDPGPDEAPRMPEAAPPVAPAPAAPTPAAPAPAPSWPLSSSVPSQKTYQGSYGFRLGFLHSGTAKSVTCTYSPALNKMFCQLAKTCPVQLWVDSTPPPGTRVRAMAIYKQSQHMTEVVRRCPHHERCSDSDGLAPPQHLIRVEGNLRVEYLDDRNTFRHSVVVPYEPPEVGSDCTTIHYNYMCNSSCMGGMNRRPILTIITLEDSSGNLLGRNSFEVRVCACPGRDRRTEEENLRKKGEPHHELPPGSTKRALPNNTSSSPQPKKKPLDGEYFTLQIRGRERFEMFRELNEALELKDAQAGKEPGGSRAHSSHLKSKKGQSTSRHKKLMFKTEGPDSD
# Outline: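 HCT116 cells carrying a p53-responsive beta-lactamase reporter were plated, incubated 5 h at 37C, then dosed with compounds in DMSO (217-fold dilution) for 16 h. CCF4-AM substrate was added for 2 h at room temperature; the 460/530 nm emission ratio gave gain-of-signal activity relative to DMSO.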
# [13] = TOX21_p53_BLA_p3_viability: Viability Assessment in the Tox21 HCT-116 p53 Agonism Beta-lactamase Assay, Phase 3 (AID 2283593; active means hit-call score of the fitted dose curve at least 0.9, where 1 is the maximum;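 further: cells exposed to compound for 16 h before reading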)
# Outline: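 HCT116 cells, 4000/well, dosed 5 h after plating by pin transfer (217-fold dilution from DMSO stock) and incubated 16 h at 37C, 5% CO2. Viability read as ATP luminescence with CellTiter-Glo after 30 min at room temperature.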
# [14] = molecular target: Cellular tumor antigen p53 (Homo sapiens) (UniProt P04637); assay: TOX21_p53_BLA_p3_ratio: Tox21 HCT-116 p53 Agonism Beta-lactamase Assay, Ratio, Phase 3 (AID 2283596; active means hit-call score of the fitted dose curve at least 0.9, where 1 is the maximum)
# Outline: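 HCT116 p53-bla cells (4000/well) given compound in DMSO (217-fold dilution) after 5 h, incubated 16 h at 37C. CCF4-AM substrate 2 h at room temperature; 460/530 nm emission ratio, gain fitted against DMSO.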
# [15] = TOX21_p53_BLA_p4_viability: Viability Assessment in the Tox21 HCT-116 p53 Agonism Beta-lactamase Assay, Phase 4 (AID 2283597; active means hit-call score of the fitted dose curve at least 0.9, where 1 is the maximum;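 further: hits lower the luminescence signal meaning cytotoxicity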)
# Outline: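 HCT116 p53-bla cells (4000/well) rested 5 h at 37C, then received compounds in DMSO (217-fold dilution) for 16 h at 37C, 5% CO2. CellTiter-Glo was added after the CCF4-AM read, and luminescence was read after 30 min at room temperature.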
# [16] = molecular target: Cellular tumor antigen p53 (Homo sapiens) (UniProt P04637); assay: TOX21_p53_BLA_p5_ratio: Tox21 HCT-116 p53 Agonism Beta-lactamase Assay, Ratio, Phase 5 (AID 2283599; active means hit-call score of the fitted dose curve at least 0.9, where 1 is the maximum)
# Outline: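 HCT-116 p53-bla cells (4000/well) plated 5 h, dosed with compound (217-fold DMSO dilution) for 16 h at 37 C; CCF4-AM substrate 2 h at room temperature. Activity is the 460/530 nm emission ratio (405 nm excitation), fitted in gain-of-signal direction versus DMSO.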
# [17] = TOX21_p53_BLA_p5_viability: Viability Assessment in the Tox21 HCT-116 p53 Agonism Beta-lactamase Assay, Phase 5 (AID 2283600; active means hit-call score of the fitted dose curve at least 0.9, where 1 is the maximum)
# Outline: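 Cells were plated at 4000/well, rested 5 h at 37C, then given compounds in DMSO (217-fold dilution) for 16 h at 37C, 5% CO2. Following the CCF4-AM beta-lactamase read, CellTiter-Glo was added and luminescence was read after 30 min at room temperature.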
# [18] = molecular target: Cellular tumor antigen p53 (Homo sapiens) (UniProt P04637); assay: TOX21_p53_BLA_p4_ratio: Tox21 HCT-116 p53 Agonism Beta-lactamase Assay, Ratio, Phase 4 (AID 2283601; active means hit-call score of the fitted dose curve at least 0.9, where 1 is the maximum)
# Outline: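 HCT-116 p53 beta-lactamase reporter cells (4000/well) preincubated 5 h, then compound (217-fold dilution of DMSO stock) for 16 h at 37C. CCF4-AM substrate added 2 h at room temperature; 460/530 nm emission ratio fitted upward versus DMSO.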
structure (smiles),measurement,setting,value
O=C(O)C(F)(F)C(F)(F)C(F)(F)C(F)(F)C(F)(F)C(F)(F)C(F)(F)F,outcome,[1],inactive
same,outcome,[2],inactive
same,outcome,[3],inactive
same,outcome,[4],inactive
same,outcome,"TIMP1, TIMP1 (gene 7076)",inactive
same,outcome,[5],inactive
same,AC50,[6],26.1 µM (active)
same,outcome,[6],inactive
same,AC50,[7],12.3 µM (active)
same,outcome,[7],inactive
same,AC50,[8],3.11 µM (active) and 7.73 µM (active)
same,AC50,[9],50 µM (active)
same,outcome,[9],inactive
same,outcome,[10],inactive
same,outcome,[11],inactive
same,outcome,[12],inactive
same,outcome,[13],inactive
same,outcome,[14],inactive
same,outcome,[15],inactive
same,outcome,[16],inactive
same,outcome,[17],inactive
same,outcome,[18],inactive
O=S(=O)(O)C(F)(F)C(F)(F)C(F)(F)C(F)(F)C(F)(F)C(F)(F)C(F)(F)C(F)(F)F,AC50,[1],93.1 µM (active) and 79 µM (active) and 77.6 µM (active)
same,outcome,[1],inactive
same,AC50,[2],7.51 µM (active) and 83 µM (active) and 85.1 µM (active)
same,outcome,[2],inactive
same,AC50,[3],50 µM (active) and 16.7 µM (active) and 48 µM (active)
same,AC50,[4],48 µM (active)
same,outcome,[4],inactive
same,outcome,"TIMP1, TIMP1 (gene 7076)",inactive
same,outcome,[5],inactive
same,AC50,[6],34.2 µM (active) and 45.8 µM (active) and 60 µM (active)
same,outcome,[6],inactive
same,AC50,[7],50 µM (active) and 48 µM (active)
same,AC50,[8],12.9 µM (active) and 11.5 µM (active) and 11.9 µM (active)
same,outcome,[9],inactive
same,AC50,[10],75.8 µM (active) and 79.2 µM (active) and 75.4 µM (active)
same,outcome,[10],inactive
same,AC50,[11],151 µM (active) and 157 µM (active)
same,outcome,[11],inactive
same,outcome,[12],inactive
same,AC50,[13],61.4 µM (active)
same,outcome,[13],inactive
same,outcome,[14],inactive
same,AC50,[15],64.6 µM (active) and 48.8 µM (active) and 59.3 µM (active)
same,outcome,[16],inactive
same,outcome,[17],inactive
same,AC50,[18],82.4 µM (active) and 82.8 µM (active)
same,outcome,[18],inactive
